# Source: PubChem BioAssay
# HT1080 IDH1KD tx – toxicity to HT-1080 IDH1 knockdown cells (counter line) | HT-1080 IDH1 knockdown viability, ATP luminescence, 48 h | Potency, µM (series often up to 46.1 µM), inactives show top-dose activity, negative = toxicity, actives largely listed as cytotoxic | 360,000 tested, 2% active | AID 686971;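 note: potency is the fitted concentration of half-maximal effect; 0% = DMSO wells and -100% = cell-free medium wells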
#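 Viability of IDH1-knockdown HT-1080 fibrosarcoma cells was assessed by CellTiter-Glo after 48 h at 37 °C with titrated compound; concentration-effect curves were classified by fit quality and response size.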
# IL-1B inflam inh – inhibitors of inflammasome signaling (IL-1 beta secretion). activity change, % at 57.5 µM. THP-1 LPS/ATP IL-1B secretion, AlphaLISA, 16 h; active compounds read low. 360,000 tested, 4.7% active; in the data active = activity change below about -50%; inconclusive = mostly about -30% to -49%
#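 Secreted IL-1B measured by AlphaLISA bead assay after 16 h compound exposure of THP-1 cells; compounds (final up to 57.5 uM) added 1 h before LPS (250 ng/mL) and ATP (1.25 mM) stimulation; lower signal means less secretion.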
# DT40 TDP1 no CPT – qHTS for Inhibitors of human tyrosyl-DNA phosphodiesterase 1 (TDP1): qHTS in cells in absence of CPT; DT40 Tdp1-/- hTDP1 cells, no CPT, ATP luminescence, 48 h; Potency, µM (doses to about 46.2 µM), inactives show at the top dose activity change, negative = growth inhibition, actives largely listed as inhibitors; 420,000 tested, 15% active; AID 686978, 2013; note: potency is the fitted concentration of half-maximal effect; nearly all actives have a fitted effect of over 55% in size
#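 Growth of hTDP1-complemented DT40 Tdp1-knockout cells is measured by ATP luminescence after at least 48 hr compound exposure at 37 °C, with DMSO substituting for the 20 nM CPT used in the parallel screen.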
# DT40 TDP1 CPT – DT40-hTDP1 cell growth loss with CPT. chicken DT40 Tdp1-/-;hTDP1 cells + 20 nM CPT, ATP luminescence, 48 h. Potency, µM (highest dose often 46.2 µM), for the others: top-dose activity change, negative = growth inhibition, actives largely listed as inhibitors. 420,000 tested, 12% active; note: potency is the fitted concentration of half-maximal effect; nearly all actives have a fitted effect of over 55% in size
#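 Chicken DT40 Tdp1-/- cells complemented with human TDP1, 400 cells/well, exposed to compounds plus 20 nM camptothecin for at least 48 h at 37 C; viability read as ATP content by CellTiter-Glo luminescence.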
# HT1080-NT tox – kills 2HG-producing HT-1080-NT fibrosarcoma cells. HT-1080-NT fibrosarcoma viability, CellTiter-Glo ATP luminescence, 48 h. Potency, µM (top dose mostly 46.1 µM), for the others: top-dose activity, negative = less viability, most hits filed as cytotoxic. 360,000 tested, 1.6% active. AID 686970;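 note: NT is the 2HG producing partner of a matched IDH1 knockdown line; potency is the fitted concentration of half-maximal effect; 0% = DMSO-treated cells and -100% = media-only wells without cells; nearly all actives have a fitted effect of over 55% in size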
#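 Compounds were tested in concentration-response format on HT-1080-NT cells for 48 hours at 37 degrees C. Cell viability came from CellTiter-Glo luminescence; curves were classified by r2, response magnitude and activity.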
# * marks the source's active call; other numbers are inactive results; i = inactive; ? = inconclusive; / = not tested or not shown; ! = not confirmed by another sample; [ ] = dose if it differs, or a comment. Sampled rows, rich in hits. Any-hit rate of the full collection: about 19%. Unless noted, calls come from the whole dose curve; as a rule, active = well fitted curve in the direction sought with a large enough effect; inconclusive = small, poorly fitted or top-dose-only effect, or another doubt; inactive = no such curve, though single readings can be large; an effect the other way counts as inactive or inconclusive. Unless noted, % is set by controls: 0 for no effect and ±100 for the full control effect.
SMILES,HT1080 IDH1KD tx,IL-1B inflam inh,DT40 TDP1 no CPT,DT40 TDP1 CPT,HT1080-NT tox
Cc1cc(C)c(CSc2ncc(-c3ccc([N+](=O)[O-])cc3)[nH]2)c(C)c1,26µM*,-59*,10µM*,16µM*,?
CC(=O)c1cc(-c2ccc(F)cc2)n(CC(=O)NCc2ccc(C)cc2)c1C,/,/,8.2µM*,16µM*,/
CC1=NN(C(N)=S)C(=O)C1N=Nc1cccc([N+](=O)[O-])c1 (stereo unspecified),23%,28,-13%,?,15%
Cc1ccc(NC(=O)c2oc3ccc(S(=O)(=O)N4CCCCC4)cc3c2C)cc1C,/,/,-24%,?,/
COc1ccccc1-c1ccc(SCc2cccc(F)c2)nn1,-21%,14,?,?,-23%
Cn1cc([N+](=O)[O-])c(C(=O)Nc2nc(-c3ccc(Cl)cc3)cs2)n1,3.3µM*,-120*,?,?,2.9µM*
CCOC(=O)C1=C(C)N(CCC(=O)O)C(=O)NC1c1ccccc1Cl (stereo unspecified),2%,21,5%,1%,13%
CSc1nc2ccc(NC(=O)c3ccccn3)cc2s1,12µM*,-11,?,6%,15µM*
CCOC(=O)c1c(NC(=O)c2ccc(Br)cc2)sc2c1CCCC2,/,/,-17%,13%,/
COc1ccc(NC(=O)C2=Cc3ccccc3OC2)cc1,26%,-51*,?,-12%,-13%
COc1cc(NC(=O)CCc2c(C)nc3c(-c4ccc(F)cc4)c(C)nn3c2C)cc(OC)c1OC,/,/,6.5µM*,5.2µM*,/
COC(=O)c1ccc2c(c1)N(Cc1ccccc1)C(=O)c1ccccc1S2(=O)=O,/,/,?,16µM*,/
Cc1cc(C)n(Cc2ccc(NC(=O)c3ccc(COc4ccccc4Br)cc3)cc2)n1,?,-75*,29µM*,21µM*,?
Cc1ccc(-c2nnc(-c3ccccc3S(=O)(=O)Cc3ccc(Cl)cc3)o2)cc1,-23%,0,23µM*,?,-26%
O=C(CCc1nc(-c2ccccc2Cl)no1)Nc1cccnc1,-3%,28,?,21µM*,0%
O=c1c2ccccc2ncn1-c1ccc([N+](=O)[O-])cc1Cl,?,-11,-11%,-4%,16%
COc1cc(NC(=O)c2cc(-c3ccccc3O)no2)cc(OC)c1OC,/,/,1.6µM*,2.3µM*,/
Cc1ccc(-c2nc3sccn3c2Nc2ccccc2C)cc1,/,/,23µM*,?,/
COc1cc(C#N)ccc1OCC(=O)Nc1cccc(S(=O)(=O)N(C)c2ccccc2)c1,-23%,-1,18µM*,12µM*,-17%
NC(Cc1ccc(F)cc1)c1csc(Nc2ccc(C(=O)c3ccccc3)cc2)n1 (stereo unspecified),15µM*,/,?,?,?
O=C(CSC1=NC2(CCCCC2)N=C1c1ccccc1)Nc1ccc2c(c1)OCCO2,-7%,-80*,?,?,-4%
O=[N+]([O-])c1cc(S(=O)(=O)Nc2ccc(Cl)cc2)ccc1N/N=C/c1ccncc1,-1%,-6,5.8µM*,?,0%
CCC(C)NC(=O)CSc1nc2cc(S(=O)(=O)N3CCOCC3)ccc2n1CC (stereo unspecified),0%,-9,9%,5%,3%
CCCCn1c(O)c(N=NC(=O)c2ccncc2)c2cc(Br)ccc21,-11%,16,?,?,-4%
c1ccc2c(N3CCOCC3)c3c(nc2c1)CCC3,-5%,42,-4%,-13%,0%
SMILES,HT1080 IDH1KD tx,IL-1B inflam inh,DT40 TDP1 no CPT,DT40 TDP1 CPT,HT1080-NT tox
COc1ccc(-c2c(C#N)c(SCC(=O)Nc3ccc(C)cc3)nc(C)c2C(=O)Nc2ccccc2)cc1,/,/,1%,4%,/
COc1cccc(CN(C)C(=O)C(CCSC)NS(=O)(=O)c2ccc3c(c2)OCCO3)c1OC (stereo unspecified),-16%,-1,13µM*,16µM*,?
Cc1onc(-c2ccccc2)c1C(O)c1ccc(F)cc1 (stereo unspecified),-2%,9,-5%,-6%,-2%
COc1ccc2ccccc2c1CN1CCCC(n2cc(C(=O)N3CCCC3)nn2)C1 (stereo unspecified),/,/,-9%,0%,/
CC1(C)CNC(=O)c2sc(NC(=O)c3ccccc3Cl)nc2C1,6%,-25,3%,-27%,12%
Cc1cc(NC(=O)c2cc(-c3cccs3)nc3ccccc23)no1,?,9,26µM*,21µM*,?
COC1CC(N)C2OC(c3ccccc3)OCC2O1 (stereo unspecified),-3%,21,-19%,-2%,20%
CCN(CC)c1ccc(S(=O)(=O)N2CCOCC2)cc1NC(=O)COC(=O)C1=COCCO1,-4%,-4,?,?,-4%
Cc1ccc2c(c1)c(=O)c(S(=O)(=O)c1ccc(C)c(C)c1)cn2CC(=O)Nc1ccccc1,/,/,-19%,-1%,/
Cc1cc(NC(=O)CSC2=NS(=O)(=O)c3ccccc3N2)no1,2%,4,18%,7%,-1%
CCc1nc2c(OCC(=O)N3CCOCC3)cccn2c1N(C=O)Cc1ccccc1,1%,23,-3%,-6%,14%
O=C(Cc1ccccc1)Nc1nc2ccccc2[nH]1,-24%,-5,7.3µM*,13µM*,-2%
CC(=O)c1cccc(N(C(=O)CNC(=O)c2ccco2)C(C(=O)NCc2ccco2)c2ccccc2)c1 (stereo unspecified),6%,-5,-11%,2%,-10%
CCOC(=O)C1=C(N)Oc2c(c(=O)[nH]c3ccccc23)C1c1ccccc1 (stereo unspecified),-27%,25,13µM*,23µM*,?
NNCCc1ccccc1,-2%,1,13µM*!,?,-1%
COc1ccc(OC)c(-c2cc(C(=O)Nc3c(C)nn(Cc4ccc(C)cc4)c3C)no2)c1,/,/,18µM*,21µM*,/
Cc1nonc1C(=O)N/N=C/c1cc2c(cc1Br)OCO2,-3%,-13,14%,-23%,2%
O=C(Nc1ccc(-c2nc3ccccc3o2)c(O)c1)c1ccccc1,/,/,18µM*,?,/
COc1cccc(N2CCN(CC(=O)Nc3ccccc3C(=O)NCCc3ccccc3)CC2)c1,-8%,?,18µM*,21µM*,-9%
